# MOR-DOR ag – agonists of human mu-delta opioid receptor heterodimerization; P35372+P41143; cells, OPRM1-OPRD1 heterodimerization, luminescence; activation, % at 9.3 µM; 340,000 tested, 0.3% active; AID 504326; in the data active = activation above about 18%;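 also: 0% = vehicle-treated cells and 100% = reference agonist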
# HTR5A inv ag – inverse agonist of human HTR5A in OPRM1-OPRD1 counter-screen. P47898. HTR5A cell line, luminescence, inverse agonism. inhibition, % at 9.3 µM. 340,000 tested, 0.083% active; in the data active = inhibition mostly above about 23%, no sharp cut-off; inactive = mostly below about 18%;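 also: 0% = cells with DMSO and 100% = no-cell wells with DMSO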
# Target sequence (P47898 whole entry, looked up): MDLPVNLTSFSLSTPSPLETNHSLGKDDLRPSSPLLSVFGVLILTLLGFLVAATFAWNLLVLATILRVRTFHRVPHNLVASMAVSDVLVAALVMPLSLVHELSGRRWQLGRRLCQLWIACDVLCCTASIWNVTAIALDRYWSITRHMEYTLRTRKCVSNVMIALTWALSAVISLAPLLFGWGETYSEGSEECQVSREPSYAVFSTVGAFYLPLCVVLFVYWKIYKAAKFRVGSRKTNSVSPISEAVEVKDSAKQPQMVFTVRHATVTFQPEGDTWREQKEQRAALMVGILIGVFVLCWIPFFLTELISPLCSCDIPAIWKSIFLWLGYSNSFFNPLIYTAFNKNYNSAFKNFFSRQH
# HTR5A ag – HTR5A agonism, opioid heterodimer counter-screen; HTR5A agonist assay, luminescence, cell-based; 340,000 tested, 0.61% active; P47898; activation, % at 9.3 µM; in the data active = activation mostly above about 9.5%, no sharp cut-off; inactive = mostly below about 7.6%;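 also: 0% = cells with vehicle only and 100% = reference agonist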
# OPRM1-OPRD1 inv – mu-delta opioid heterodimer inverse agonism | P35372+P41143 | cell-based MOR-DOR heterodimer luminescence | inhibition, % at 9.3 µM | 340,000 tested, 0.21% active | AID 504357; in the data active = inhibition above about 22%, passing the limit was not always enough;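 also: 0% = cells with DMSO and 100% = wells without cells with DMSO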
# MOR-DOR inv conf – confirmation of human OPRM1-OPRD1 heterodimerization inverse agonists. shares compounds with OPRM1-OPRD1 inv. cells expressing OPRM1/OPRD1 heterodimer, luminescence. inhibition, % at 9.3 µM. 580 tested, 20% active. AID 504900; in the data active = inhibition above about 32%;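 also: 0% = cells with DMSO and 100% = wells lacking cells with DMSO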
# HTR5A inv ctr2 – inverse agonist of human HTR5A in OPRM1-OPRD1 counter-screen; 580 tested, under 10 active; AID 504914; HTR5A-expressing cells, luminescence, inverse agonism; inhibition, % at 9.3 µM; shares compounds with OPRM1-OPRD1 inv; call rule not given here;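 also: 0% = cells with DMSO and 100% = no-cell wells with DMSO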
# The depositor's hits bear a star; i = inactive; · = no result given. This is a sample that favours compounds with a hit; in the whole collection about 1.1% have one here.
SMILES,MOR-DOR ag,HTR5A inv ag,HTR5A ag,OPRM1-OPRD1 inv,MOR-DOR inv conf,HTR5A inv ctr2
Cc1ccc(OCC(=O)N(C)CC(=O)Nc2ccc(F)cc2)c([N+](=O)[O-])n1,2,12,-4,-16,·,·
CCc1cccc2c1NC(=O)C2=O,-12,14,-3,61*,i,-1
COc1ccc(NS(=O)(=O)c2ccc3ccccc3c2)c2ncccc12,-7,12,-5,39*,10,-11
Nc1ccc2c(c1)CC(=O)c1ccccc1S2,-8,-8,1,45*,i,6
CCCOc1ccc(C(=O)CCNC(Cc2c[nH]c3ccccc23)C(=O)O)cc1 (centres undefined),-1,10,-3,4,·,·
CCCC(=O)Nc1nnc(S(=O)(=O)N(CC)c2ccc(OC)cc2)s1,-2,2,0,8,·,·
CCc1ccc2c(c1)C(=O)C(=O)N2CCS(=O)(=O)c1ccccc1,-9,13,-3,45*,-28,-17
N#CC(=C=[N-])c1nc2ccccc2nc1-[n+]1cccc(NC(=O)c2ccccc2)c1,-4,12,4,20,·,·
CC(C)OC(=O)C(=O)NNc1ccccc1,-3,8,-3,24*,4,3
O=C(CN1C(=O)C2C3CCC(C3)C2C1=O)OCC(=O)c1cccc([N+](=O)[O-])c1 (centres undefined),-13,35*,-14,85*,-179,-27
Cn1cnc([N+](=O)[O-])c1S(=O)(=O)c1cccc(Cl)c1,-4,16,-3,29*,-20,-90
O=c1c2cc(Cl)ccc2[nH]c(=S)n1Cc1ccccn1,-12,23,-9,72*,55*,10
Cn1c(=S)c2[nH]c(SCC3CCCO3)nc2n(C)c1=O (centres undefined),-3,-18,5,12,·,·
O=S(=O)(/N=C(/c1ccccc1)N1CCOCC1)c1ccc(F)cc1F,-3,-2,1,10,·,·
Cc1ccc(S(=O)(=O)c2nc(S(C)(=O)=O)sc2N2CCC3(CC2)OCCO3)cc1,-1,-37,15,3,·,·
c1ccc2c(c1)c1c(c3ccccc32)CN2CCCC2C1 (centres undefined),1,7,-2,-5,·,·
CC(=O)NC1C(=O)Nc2c1cccc2C(F)(F)F (centres undefined),-7,-5,3,30*,14,-18
CCn1nc([N+](=O)[O-])c(C(C#N)c2nc3cc(C(F)(F)F)ccc3s2)c(Cl)c1=O (centres undefined),-6,1,-1,31*,-4,-73
CCOC(=O)C(=O)NNc1ccc(C)cc1,-6,-2,1,31*,-1,19
Cc1ccc(Cl)c2c1NC(=O)C2(O)CC(=O)c1ccc(Br)cc1 (centres undefined),-5,-14,-3,30*,-1,8
COc1cc(NC(=O)Cc2cccc3ccccc23)c(C(=O)O)cc1OC,-3,0,0,13,·,·
CCCN1CCC(=NNc2ccc(C(=O)O)cc2)CC1,-8,26,-1,37*,-24,-143
Cc1ccc(C(=O)COC(=O)CNS(=O)(=O)c2ccccc2)cc1[N+](=O)[O-],-14,18,-9,59*,13,-4
CCCC(=O)C1=C(O)C(C(=O)OC)C(C)(C)CC1=Nc1ccccc1 (centres undefined),-1,10,-4,5,·,·
COc1ccccc1N1CCN(S(=O)(=O)c2cn(C)nc2C)CC1,-1,3,4,4,·,·
SMILES,MOR-DOR ag,HTR5A inv ag,HTR5A ag,OPRM1-OPRD1 inv,MOR-DOR inv conf,HTR5A inv ctr2
Cc1ccc(NNC(=O)C(=O)N2CCCCC2)cc1,-5,3,-1,28*,3,-6
COc1ccccc1Nc1nc(N)nc(CCl)n1,0,-12,3,1,·,·
CNS(=O)(=O)c1cccc(C(=O)OCC(=O)c2cc3ccccc3o2)c1,-17,37*,-15,77*,-282,6
CC1Cc2cc(/C(O)=C3/C(=O)C(=O)N(CCN4CCOCC4)C3c3ccc(N(C)C)cc3)ccc2O1 (centres undefined),-2,9,-2,12,·,·
CC(=O)C1=C(c2ccccc2)N(C(C)=O)n2c(C)nnc2S1,-17,5,-2,86*,16,12
COc1cccc2cc(C(=O)N(Cc3cccs3)CC3CCCO3)c(=O)oc12 (centres undefined),-3,27,1,15,·,·
COCCN(C(=O)COC(=O)c1ccc(C)o1)c1c(N)n(Cc2ccccc2)c(=O)[nH]c1=O,-2,6,-3,11,·,·
Cc1c(C(=O)NC(=S)Nc2cccnc2)cccc1[N+](=O)[O-],-7,31,0,35*,-201,-39
Cc1cccc(C(C)C)c1NC(=O)c1c(-c2ccccc2)noc1C,-2,17,2,7,·,·
O=S(=O)(c1c(F)cccc1F)C1CCN(S(=O)(=O)c2ccc3c(c2)OCCO3)CC1,-1,3,-1,5,·,·
CCOC(=O)c1c(N)ssc1=S,-6,23,-1,35*,20,-11
COc1ccccc1CNS(=O)(=O)c1ccc(-c2cnc(C3CC3)o2)cc1,-1,5,-1,4,·,·
O=C(Nc1cccc(Br)c1)c1cccc(OC(=S)N2CCOCC2)c1,1,-10,3,-8,·,·
Cc1cccc(OCCN2C(=O)C(=O)c3cc(C)ccc32)c1,-6,20,6,30*,-6,-16
CC(C)C(=O)Nc1nnc(NC(=S)Nc2ccccc2)s1,-8,14,-3,36*,34*,10
O=C(CN1C(=O)C2C3CC(C(Br)C3Br)C2C1=O)OCC(=O)c1cccc([N+](=O)[O-])c1 (centres undefined),-12,18,-7,61*,38*,14
O=C(c1ccc2c(=O)n(C3CCCC3)c(=S)[nH]c2c1)N1CCN(C2CCCCC2)CC1,-1,-12,4,6,·,·
CCc1ccc(C(=O)NNc2ccc(Cl)cc2)cc1,-8,6,-7,39*,14,1
O=C(Cc1ccccc1)NCc1ccncc1,-2,-16,0,9,·,·
Cc1ccc2c(c1Br)/C(=N/N1C(=O)c3ccccc3C1=O)C(=O)N2,-11,-1,-3,65*,-34,-21
CC1CCN(CCCNC(=O)C2CCC(CNS(=O)(=O)c3ccccc3)CC2)CC1 (centres undefined),0,1,-3,-1,·,·
CC1(C)CC(CC(=O)NC(=S)Nc2ccc([N+](=O)[O-])cc2)C(=O)O1 (centres undefined),-6,2,-6,35*,-259,-4
Cc1cc(Cl)ccc1NC(=O)CN(C)C1=NS(=O)(=O)c2ccccc21,0,10,-4,1,·,·
Cc1cccc2c1NC(=O)C2=Nc1ccc(Cl)cc1,-11,2,-5,55*,45*,17
COC(=O)c1cc(-c2ccc(S(=O)(=O)N3CCCC(C)C3)cc2)c(C(F)(F)F)s1 (centres undefined),-2,18,-6,11,·,·
SMILES,MOR-DOR ag,HTR5A inv ag,HTR5A ag,OPRM1-OPRD1 inv,MOR-DOR inv conf,HTR5A inv ctr2
O=C(CSc1nc2c([nH]c3ccccc32)c(=O)n1-c1ccccc1)NCC1CCCO1 (centres undefined),-9,29,-15,51*,22,-9
C/C(=N\NC(=S)NCc1ccccc1)c1ccc(Br)cc1,5,-2,1,-22,·,·
CCOc1ccc(NC(=O)c2ccc(NC(=S)NC3CC3)cc2)cc1,-1,7,-3,5,·,·
COc1ccccc1CNC(=O)CCCNC(=O)Cn1cnc2sc(C)c(C)c2c1=O,-2,-7,4,13,·,·
C[C@H]1CN(S(=O)C(C)(C)C)[C@H](CCO)/C1=C\CCO (some centres undefined),-4,-15,4,19,·,·
COc1cccc(CNC(=O)C2CCN(S(=O)(=O)c3ccccc3)CC2)c1,-1,-29,-3,6,·,·

# Assay outcomes as filed in PubChem BioAssay.
